Screening data as filed in PubChem BioAssay.
CIT2-GFP yeast: modulators of CIT2-GFP expression in yeast, primary screen, S. cerevisiae, GFP fusion, multiplex flow cytometry, MLPCN library | S. cerevisiae CIT2-GFP strain, 3 h; 100 means same as DMSO wells | AID 2029, 2009 | 320,000 tested, 0.065% active | GFP response vs DMSO, % at 10 µM;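 active means GFP response relative to DMSO above a set limit, near the screen mean plus 3 SD, cut at about 150% in these data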;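 further: ratio of well median GFP fluorescence to mean of DMSO wells on the plate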
RPL19A TOR yeast: RPL19A-GFP expression modulators in yeast, primary screen, cell-based, S. cerevisiae, multiplex flow cytometry, MLPCN. S. cerevisiae RPL19A-GFP strain, 3 h; active compounds read low. 330,000 tested, 0.3% active. percent response vs DMSO, % at 10 µM;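 active means percent response vs DMSO below 50%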;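 further: median channel GFP fluorescence of the barcoded RPL19A-GFP strain; lower means less RPL19A-GFP as with rapamycin TOR inhibition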
MEP2 TOR yeast: modulators of MEP2-GFP levels in yeast, primary screen, S. cerevisiae, multiplex flow cytometry, MLPCN library. S. cerevisiae MEP2-GFP strain, 3 h; 100% = DMSO control level. GFP response vs DMSO, % at 10 µM. 330,000 tested, 0.51% active. AID 2016, 2009;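 active means GFP response versus DMSO above a set limit, roughly screen mean plus 3 SD, cut at about 180% in these data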;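 further: median GFP fluorescence of the barcode-gated MEP2-GFP cells per well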
LAP4-GFP MLPCN: modulators of LAP4-GFP expression in yeast, primary screen, S. cerevisiae, multiplex flow cytometry, MLPCN library; 3 h; median GFP as percent of DMSO wells; GFP response vs DMSO, % at 10 µM; 320,000 tested, 0.34% active; AID 2023, 2009;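 active means GFP response vs DMSO above a set limit, about the screen mean plus 3 SD, cut at about 150% in these data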
AGP1-GFP MLPCN: modulators of AGP1-GFP expression in yeast TOR pathway, primary screen, cell-based, multiplex flow cytometry, S. cerevisiae, MLPCN library | 3 h; GFP as percent of DMSO wells | 320,000 tested, 0.02% active | GFP response vs DMSO, % at 10 µM;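 active means GFP response relative to DMSO above a set limit, near screen average plus 3 SD, cut at about 150% in these data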;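 further: median GFP channel fluorescence of the gated AGP1 strain per well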
LAP4-GFP pick2: LAP4-GFP expression modulators in yeast, confirmation, cell-based, second cherry pick, flow cytometry; shares compounds with LAP4-GFP MLPCN; S. cerevisiae LAP4-GFP strain, 3 h; GFP response vs DMSO, % at 10 µM; 590 tested, 20% active;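 active means GFP signal as percent of the solvent control above about 150%, meaning raised reporter expression, limit read from the data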
MEP2 cherry2: modulators of MEP2-GFP levels in yeast, confirmation, S. cerevisiae, flow cytometry GFP, second cherry picks. shares compounds with LAP4-GFP MLPCN. S. cerevisiae MEP2-GFP strain, 3 h. GFP response vs DMSO, % at 10 µM. 590 tested, 10% active;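 active means GFP signal above 150% of the solvent control wells, that is a rise of more than half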;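 further: median channel GFP fluorescence of all gated yeast cells per well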
RPL19A-GFP pick2: RPL19A-GFP modulators in TOR pathway yeast, confirmation, cell-based, S. cerevisiae, flow cytometry, second cherry pick; shares compounds with LAP4-GFP MLPCN; S. cerevisiae RPL19A-GFP strain, 3 h; active compounds read low; 100% means same as DMSO wells; GFP response vs DMSO, % at 10 µM; 590 tested, 3% active;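 active means under 65% GFP response relative to DMSO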;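 further: median GFP channel fluorescence per well over the all cells gate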
CIT2-GFP pick2: modulators of CIT2-GFP expression in yeast, confirmation, flow cytometry, second cherry pick, single plex; shares compounds with LAP4-GFP MLPCN; S. cerevisiae CIT2-GFP strain, 3 h; DMSO control wells read 100%; GFP response vs DMSO, % at 10 µM; 590 tested, 8% active;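 active means GFP response vs DMSO above about 150%, limit read from the data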;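 further: median green fluorescence per well over all gated yeast cells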
AGP1-GFP pick2: AGP1-GFP expression modulators, hit retest, confirmation, cell-based, flow cytometry, S. cerevisiae, cherry pick set 2. percent response vs DMSO, % at 10 µM. AID 2643, 2010. S. cerevisiae AGP1-GFP strain, 3 h. 590 tested, under 10 active. shares compounds with LAP4-GFP MLPCN;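 active means over 150 percent of DMSO response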;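 further: median GFP channel fluorescence over all cells without mother daughter split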
s288c autofluor: compound autofluorescence in yeast s288c, dose response, artefact control for yeast TOR pathway GFP screen, s288c strain | shares compounds with LAP4-GFP MLPCN | S. cerevisiae s288c, 520 nm autofluorescence, flow cytometry, 3 h; active compounds read high; zero means same as solvent-only cells | fluorescence change (kMESF span) at 33 µM | 610 tested, under 10 active | AID 2757, 2010;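 active means fluorescence span over the dose series, or activity score, above about 33, limit read from the data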
s288c autofl DR: autofluorescence of compounds in yeast s288c, dose response, artefact control for yeast TOR pathway GFP screen, primary hits, KU SAR, s288c parental. 110 tested, under 10 active. shares compounds with LAP4-GFP MLPCN. AID 488829, 2010. S. cerevisiae s288c parental, compound autofluorescence, flow cytometry, 3 h. fluorescence change (span) at 33 µM;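 active means fluorescence change span, or the activity score built from it, above 25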
TORC1 bypass: wild-type yeast growth inhibition sparing TORC1 bypass cells, mechanism study for yeast TOR pathway GFP screen, BY4741 wild type, TORC1 bypass strain; shares compounds with LAP4-GFP MLPCN; S. cerevisiae BY4741 spot growth rating, 48-72 h; active compounds read low; growth rating (0-3) at 30 µM; 120 tested, under 10 active; AID 504456, 2011;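 active means growth rating at most 1 for wild type yeast while the TORC1 bypass strain still grows fully, rated 3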
Of the large screens only hits and unclear results are named; the others gave an inactive call (follow-up assays come after a bar, where shown). The list is not random: actives were taken first. Their share in the collection is about 0.93%.

Cc1cc(OCc2cc(C(=O)NCc3csc(C(C)C)n3)no2)cc(C)c1Cl	none
CCN(CC(=O)Nc1c(F)cccc1F)C(=O)COc1cccc2c1OC(C)(C)C2	LAP4-GFP MLPCN 185 | LAP4-GFP pick2 inactive | MEP2 cherry2 inactive | RPL19A-GFP pick2 inactive | CIT2-GFP pick2 inactive | AGP1-GFP pick2 inactive
COCCCNc1nc(N)c([N+](=O)[O-])c(Nc2cc(OC)ccc2OC)n1	none
COc1cccc(Nc2nc(N)c([N+](=O)[O-])c(Nc3cccc(F)c3)n2)c1	none (no result: CIT2-GFP yeast, RPL19A TOR yeast, MEP2 TOR yeast, LAP4-GFP MLPCN, AGP1-GFP MLPCN) | s288c autofl DR inactive | TORC1 bypass inactive
COc1ccc(/C=C/C(=O)c2c(O)cc(C)oc2=O)c(OC)c1	none
COc1ccccc1[C@@H]1C(c2cccc(Cl)c2)=NN(c2ccccc2)[C@H]1C(=O)N1CCOC1=O	CIT2-GFP yeast inconclusive
Cc1c(Br)c(=O)oc2c(Br)c(O)ccc12	none
O=C(Nc1ccc(NC(=O)c2cc3ccccc3o2)cc1)c1ccco1	none | s288c autofluor inactive
Cc1cc(OC2CCCCC2)nc(NCc2ccccc2)n1	none
Cc1nc(Nc2ccc(F)cc2)nc(Nc2ccc(F)cc2)c1[N+](=O)[O-]	none
Nc1nc(N)c2nc(-c3ccccc3)c(N)nc2n1	MEP2 TOR yeast 332.2 | LAP4-GFP pick2 inactive | MEP2 cherry2 inactive | RPL19A-GFP pick2 inactive | CIT2-GFP pick2 inactive | AGP1-GFP pick2 inactive
Cc1cc(C(=O)NC2CCC(O)CC2)c(C)o1 (stereo not given)	none
CCCCN(C(=O)CN(C)CC(=O)Nc1cccc(OC)c1)c1c(N)n(CCCC)c(=O)[nH]c1=O	none
COc1ccc(C(=O)OCC(=O)NC2CCCC2)c(OC)c1	none
CNc1nc(N)c([N+](=O)[O-])c(Nc2cc(OC)ccc2OC)n1	none (no result: CIT2-GFP yeast, RPL19A TOR yeast, MEP2 TOR yeast, LAP4-GFP MLPCN, AGP1-GFP MLPCN) | s288c autofl DR inactive | TORC1 bypass inactive
Cc1nc(N2CCN(S(=O)(=O)c3ccccc3C#N)CC2)c2c(-c3cccs3)csc2n1	none
CCOc1cc(/C=C2\C(=O)ON=C2c2ccccc2)cc(Br)c1O	none
Cc1cc(C(=O)N2CCC(Cc3ccccc3)CC2)c(C)o1	none
CC1CCN(C(=O)C(=O)c2cn(CC(=O)N3CCCC3)c3ccccc23)CC1	CIT2-GFP yeast 159 | LAP4-GFP pick2 inactive | MEP2 cherry2 inactive | RPL19A-GFP pick2 inactive | CIT2-GFP pick2 inactive | AGP1-GFP pick2 inactive
O=c1oc2cc(Oc3ccc(C(F)(F)F)cc3[N+](=O)[O-])ccc2c2c1CCC2	none
Nc1nc(Nc2ccccc2F)nc(Nc2cccc(F)c2)c1[N+](=O)[O-]	none (no result: CIT2-GFP yeast, RPL19A TOR yeast, MEP2 TOR yeast, LAP4-GFP MLPCN, AGP1-GFP MLPCN) | s288c autofl DR inactive | TORC1 bypass inactive
Cc1nc(N2CCCCC2)c2c(-c3cccs3)csc2n1	none | LAP4-GFP pick2 inactive | MEP2 cherry2 inactive | RPL19A-GFP pick2 inactive | CIT2-GFP pick2 inactive | AGP1-GFP pick2 inactive
Clc1cc(Cl)cc(Nc2cc(NC3CCCCC3)nc(NCc3ccccc3)n2)c1	none (no result: CIT2-GFP yeast, RPL19A TOR yeast, MEP2 TOR yeast, LAP4-GFP MLPCN, AGP1-GFP MLPCN) | s288c autofl DR inactive | TORC1 bypass inactive
Nc1nc(NC2CCCCC2)nc(NCCO)c1[N+](=O)[O-]	none (no result: LAP4-GFP MLPCN)
CCSC1=NSC2=NC(=O)/C(=C\c3coc4ccccc4c3=O)C(=N)N12	MEP2 TOR yeast 268 | LAP4-GFP pick2 309 | MEP2 cherry2 169 | RPL19A-GFP pick2 inactive | CIT2-GFP pick2 161 | AGP1-GFP pick2 inactive
O=c1c2cc(NC(=S)N3CCCCCC3)ccc2nc2n1CCCCC2	none
C=CCOc1ccccc1C(=O)/C=C1/C(=O)Nc2ccccc21	none | s288c autofluor inactive
CSc1ccc(/C=C/C(=O)c2c(O)cc(C)oc2=O)cc1	none
CCn1c(SCC(=O)Nc2ccc3c(c2)OCCO3)nnc1-c1cccnc1	none
O=C(COC(=O)C1CC1)Nc1c(Cl)cccc1C(F)(F)F	none
CNc1nc(N)c([N+](=O)[O-])c(Nc2cccc(Cl)c2)n1	none | s288c autofl DR inactive | TORC1 bypass inactive
O=C(OCC(=O)N1CCN(C(=O)c2ccco2)CC1)c1cc(-c2ccc(Cl)c(Cl)c2Cl)nc2ccccc12	none | s288c autofluor inactive
O=C(Cn1cnc2ccccc2c1=O)c1cccs1	none
Cc1cc(-c2cc(C(=O)NCc3ccccc3)on2)nc(NC2CCCC2)n1	none | LAP4-GFP pick2 inactive | MEP2 cherry2 inactive | RPL19A-GFP pick2 inactive | CIT2-GFP pick2 inactive | AGP1-GFP pick2 inactive
Nc1ccc(Br)c2c1C(=O)c1ccccc1C2=O	none | LAP4-GFP pick2 156 | MEP2 cherry2 inactive | RPL19A-GFP pick2 inactive | CIT2-GFP pick2 inactive | AGP1-GFP pick2 inactive | s288c autofluor inactive
CC(Oc1ccccc1F)C(=O)NNC(=O)c1cc2ccccc2o1 (stereo not given)	none
